# According to the supplement of paper PMC11732987, “Enantioselective OTUD7B fragment discovery through chemoproteomics screening and high-throughput optimisation” (Communications Chemistry, 2025):
# A number with no mark means an inactive call.
# Legend:
# Assay in all cases: log2 ratio of Biotin-Ahx-Ub-VS probe labelling (fragment/DMSO); higher = less target engagement (more negative = stronger competition), active = hit call of the paper (q ≤ 0.05, log2 ratio ≤ -1)
# Conditions in all cases: compound concentration: 200 uM; treatment time: 3 h
# OTUD6B = molecular target: T1, OTUD6B (UniProt Q8N6M0)
# T1 sequence (whole entry): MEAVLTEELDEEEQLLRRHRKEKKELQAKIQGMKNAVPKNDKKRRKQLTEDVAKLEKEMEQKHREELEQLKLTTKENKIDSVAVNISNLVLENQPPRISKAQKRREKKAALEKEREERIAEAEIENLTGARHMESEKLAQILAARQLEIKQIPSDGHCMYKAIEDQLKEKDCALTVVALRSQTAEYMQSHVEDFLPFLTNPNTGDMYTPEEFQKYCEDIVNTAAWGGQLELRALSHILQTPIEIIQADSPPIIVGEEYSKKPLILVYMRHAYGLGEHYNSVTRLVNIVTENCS
# Outline: (§1)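 Using Biotin-Ahx-Ub-VS at 0.5 µM final for 1 h, DUBs were labelled in HEK293T lysate (495 µg per sample) that had first been treated in triplicate with fragment at 200 µM or vehicle for 3 h. NeutrAvidin enrichment, LysC and trypsin digestion and diaPASEF LC-MS/MS followed. Spectronaut label-free quantities were global-median-normalised. Values are average log2 fragment/vehicle ratios by unpaired t-test, using proteins with ≥2 unique peptides.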
# OTUD7B = molecular target: T2, OTUD7B (UniProt Q6GQQ9)
# T2 sequence (whole entry): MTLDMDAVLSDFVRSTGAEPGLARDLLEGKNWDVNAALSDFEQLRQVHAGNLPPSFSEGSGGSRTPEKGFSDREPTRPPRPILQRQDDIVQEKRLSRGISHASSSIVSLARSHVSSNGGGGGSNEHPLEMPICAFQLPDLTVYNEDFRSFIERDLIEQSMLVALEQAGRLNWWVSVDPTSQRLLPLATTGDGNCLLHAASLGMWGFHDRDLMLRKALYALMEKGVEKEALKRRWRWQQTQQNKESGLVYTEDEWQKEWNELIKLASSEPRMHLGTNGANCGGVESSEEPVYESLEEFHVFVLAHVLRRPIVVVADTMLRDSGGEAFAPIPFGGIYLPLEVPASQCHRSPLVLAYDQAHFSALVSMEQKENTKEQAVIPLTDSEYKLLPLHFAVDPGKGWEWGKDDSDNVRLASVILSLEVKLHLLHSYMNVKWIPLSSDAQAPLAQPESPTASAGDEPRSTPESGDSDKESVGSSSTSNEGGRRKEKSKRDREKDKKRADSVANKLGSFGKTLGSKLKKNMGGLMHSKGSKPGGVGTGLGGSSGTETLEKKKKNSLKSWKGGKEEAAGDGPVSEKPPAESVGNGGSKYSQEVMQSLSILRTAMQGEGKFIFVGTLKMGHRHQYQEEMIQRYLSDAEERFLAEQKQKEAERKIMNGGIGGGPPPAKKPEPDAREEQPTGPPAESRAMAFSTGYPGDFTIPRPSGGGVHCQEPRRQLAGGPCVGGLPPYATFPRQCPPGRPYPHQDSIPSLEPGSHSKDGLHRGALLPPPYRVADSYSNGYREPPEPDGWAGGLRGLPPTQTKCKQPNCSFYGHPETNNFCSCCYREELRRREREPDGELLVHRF
# Outline: as §1
# PRPF8 = PRPF8 (UniProt Q6P2Q9)
# Outline: as §1
# PSMD7 = molecular target: T3, PSMD7 (UniProt P51665)
# T3 sequence (whole entry): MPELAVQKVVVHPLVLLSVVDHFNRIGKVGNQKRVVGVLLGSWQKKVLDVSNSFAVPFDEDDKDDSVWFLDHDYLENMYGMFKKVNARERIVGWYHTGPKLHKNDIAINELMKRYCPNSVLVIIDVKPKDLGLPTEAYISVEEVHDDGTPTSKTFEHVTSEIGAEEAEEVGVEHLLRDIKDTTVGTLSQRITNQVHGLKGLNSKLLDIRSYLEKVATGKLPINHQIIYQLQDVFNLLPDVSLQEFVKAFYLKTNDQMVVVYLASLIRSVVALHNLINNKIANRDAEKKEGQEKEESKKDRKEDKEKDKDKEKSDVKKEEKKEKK
# Outline: as §1
# UCHL1 = UCHL1 (UniProt P09936)
# Outline: as §1
# UCHL3 = molecular target: T4, UCHL3 (UniProt P15374)
# T4 sequence (whole entry): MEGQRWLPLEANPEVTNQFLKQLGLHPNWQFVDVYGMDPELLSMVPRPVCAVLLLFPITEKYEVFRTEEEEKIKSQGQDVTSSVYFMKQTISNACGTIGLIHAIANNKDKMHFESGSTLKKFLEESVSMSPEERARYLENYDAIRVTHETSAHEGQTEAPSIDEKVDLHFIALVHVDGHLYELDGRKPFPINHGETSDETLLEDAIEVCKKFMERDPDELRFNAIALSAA
# Outline: as §1
# UCHL5 = molecular target: T5, UCHL5 (UniProt Q9Y5K5)
# T5 sequence (whole entry): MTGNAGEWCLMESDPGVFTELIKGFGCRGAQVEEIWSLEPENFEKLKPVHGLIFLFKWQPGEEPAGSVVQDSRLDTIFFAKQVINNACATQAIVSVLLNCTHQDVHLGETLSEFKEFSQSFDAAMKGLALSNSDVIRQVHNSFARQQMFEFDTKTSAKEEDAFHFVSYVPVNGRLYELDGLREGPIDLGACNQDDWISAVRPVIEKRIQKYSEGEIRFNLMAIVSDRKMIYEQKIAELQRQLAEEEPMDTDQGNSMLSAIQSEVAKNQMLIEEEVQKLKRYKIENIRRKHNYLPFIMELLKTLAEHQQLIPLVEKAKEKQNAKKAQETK
# Outline: as §1
# USP10 = USP10 (UniProt Q14694)
# Outline: as §1
# USP15 = molecular target: T6, USP15 (UniProt Q9Y4E8)
# T6 sequence (whole entry): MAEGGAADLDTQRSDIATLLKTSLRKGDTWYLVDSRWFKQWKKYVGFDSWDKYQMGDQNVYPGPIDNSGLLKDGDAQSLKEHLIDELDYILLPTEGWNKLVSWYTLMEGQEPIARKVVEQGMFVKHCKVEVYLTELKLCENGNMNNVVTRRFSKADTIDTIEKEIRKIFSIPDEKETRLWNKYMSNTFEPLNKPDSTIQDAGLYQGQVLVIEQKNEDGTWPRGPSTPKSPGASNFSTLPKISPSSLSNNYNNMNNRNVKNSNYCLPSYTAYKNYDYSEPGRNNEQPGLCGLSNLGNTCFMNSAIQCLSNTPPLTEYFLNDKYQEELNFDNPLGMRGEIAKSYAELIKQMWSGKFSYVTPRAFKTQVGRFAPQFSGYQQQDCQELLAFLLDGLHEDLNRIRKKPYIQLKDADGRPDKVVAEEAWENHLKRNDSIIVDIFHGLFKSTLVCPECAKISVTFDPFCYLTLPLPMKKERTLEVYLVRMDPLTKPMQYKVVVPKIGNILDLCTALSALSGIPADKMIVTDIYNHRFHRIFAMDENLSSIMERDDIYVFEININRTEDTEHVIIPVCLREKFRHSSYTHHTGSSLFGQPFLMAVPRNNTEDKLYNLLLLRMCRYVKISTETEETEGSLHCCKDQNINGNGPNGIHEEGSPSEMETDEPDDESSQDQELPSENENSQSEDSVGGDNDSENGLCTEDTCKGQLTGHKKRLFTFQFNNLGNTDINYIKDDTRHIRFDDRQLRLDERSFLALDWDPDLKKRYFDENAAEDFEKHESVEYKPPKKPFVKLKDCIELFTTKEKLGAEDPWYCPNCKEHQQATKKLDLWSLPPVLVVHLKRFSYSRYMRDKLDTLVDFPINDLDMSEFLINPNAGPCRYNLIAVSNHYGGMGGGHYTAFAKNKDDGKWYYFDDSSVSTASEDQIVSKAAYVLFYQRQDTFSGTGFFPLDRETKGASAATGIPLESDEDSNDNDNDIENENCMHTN
# Outline: as §1
# USP16 = USP16 (UniProt Q9Y5T5)
# Outline: as §1
# Sequence of USP10 (Q14694 whole entry): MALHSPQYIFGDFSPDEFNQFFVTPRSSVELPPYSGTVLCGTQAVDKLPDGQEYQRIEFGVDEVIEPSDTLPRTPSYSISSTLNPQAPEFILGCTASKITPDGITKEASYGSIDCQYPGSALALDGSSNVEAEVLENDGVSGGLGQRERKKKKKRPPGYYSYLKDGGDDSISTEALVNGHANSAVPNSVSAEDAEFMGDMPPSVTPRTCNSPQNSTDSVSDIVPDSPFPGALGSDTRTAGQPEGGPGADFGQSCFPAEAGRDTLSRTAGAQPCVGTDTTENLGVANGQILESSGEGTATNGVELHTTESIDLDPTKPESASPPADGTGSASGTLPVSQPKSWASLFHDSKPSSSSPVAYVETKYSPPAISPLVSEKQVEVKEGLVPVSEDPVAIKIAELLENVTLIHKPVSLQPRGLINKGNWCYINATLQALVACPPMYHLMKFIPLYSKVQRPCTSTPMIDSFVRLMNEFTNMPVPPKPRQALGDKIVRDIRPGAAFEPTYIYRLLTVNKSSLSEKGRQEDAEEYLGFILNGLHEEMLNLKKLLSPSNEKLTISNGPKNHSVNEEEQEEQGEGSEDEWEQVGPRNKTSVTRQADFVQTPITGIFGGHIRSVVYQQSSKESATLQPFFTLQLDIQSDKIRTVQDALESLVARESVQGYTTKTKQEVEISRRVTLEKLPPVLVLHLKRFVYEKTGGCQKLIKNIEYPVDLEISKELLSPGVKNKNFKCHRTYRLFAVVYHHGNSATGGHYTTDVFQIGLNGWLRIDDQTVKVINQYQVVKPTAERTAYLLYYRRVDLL
# Sequence of USP16 (Q9Y5T5 whole entry, looked up): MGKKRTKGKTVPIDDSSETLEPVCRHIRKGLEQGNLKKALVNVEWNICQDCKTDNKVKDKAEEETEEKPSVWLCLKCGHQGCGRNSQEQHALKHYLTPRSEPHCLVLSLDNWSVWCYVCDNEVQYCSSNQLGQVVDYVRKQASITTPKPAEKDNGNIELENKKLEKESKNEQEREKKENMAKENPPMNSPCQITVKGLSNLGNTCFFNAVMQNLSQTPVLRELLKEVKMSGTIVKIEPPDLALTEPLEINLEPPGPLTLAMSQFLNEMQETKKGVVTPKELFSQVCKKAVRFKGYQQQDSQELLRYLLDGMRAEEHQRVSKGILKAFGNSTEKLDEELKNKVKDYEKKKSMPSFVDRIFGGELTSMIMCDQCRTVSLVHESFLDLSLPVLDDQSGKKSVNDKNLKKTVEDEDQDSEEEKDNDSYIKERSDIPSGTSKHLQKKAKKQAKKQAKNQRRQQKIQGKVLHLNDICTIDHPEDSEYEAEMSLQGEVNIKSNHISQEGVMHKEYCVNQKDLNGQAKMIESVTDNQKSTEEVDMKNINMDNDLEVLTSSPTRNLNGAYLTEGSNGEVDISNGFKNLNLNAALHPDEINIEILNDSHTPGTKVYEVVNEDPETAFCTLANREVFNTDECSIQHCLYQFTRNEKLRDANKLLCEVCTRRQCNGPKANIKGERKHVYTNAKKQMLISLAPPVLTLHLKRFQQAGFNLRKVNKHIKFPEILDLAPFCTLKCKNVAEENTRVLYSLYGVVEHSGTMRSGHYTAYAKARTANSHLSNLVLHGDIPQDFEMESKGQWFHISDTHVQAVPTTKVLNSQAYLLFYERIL
# Sequence of UCHL1 (P09936 whole entry, looked up): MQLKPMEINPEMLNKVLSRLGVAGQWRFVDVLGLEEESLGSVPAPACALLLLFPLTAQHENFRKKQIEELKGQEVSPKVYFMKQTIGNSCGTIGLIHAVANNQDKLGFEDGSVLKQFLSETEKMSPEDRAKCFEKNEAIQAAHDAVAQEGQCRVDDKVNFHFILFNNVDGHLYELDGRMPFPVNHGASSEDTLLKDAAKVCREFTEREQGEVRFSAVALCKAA
smiles,measurement,setting,value
Cl.O=C(CCl)N1CCC(Cc2nccs2)C1 (stereo not given),log2 ratio of Biotin-Ahx-Ub-VS probe labelling,OTUD6B,-0.205
same,log2 ratio of Biotin-Ahx-Ub-VS probe labelling,OTUD7B,-0.436
same,log2 ratio of Biotin-Ahx-Ub-VS probe labelling,PRPF8,-0.0505
same,log2 ratio of Biotin-Ahx-Ub-VS probe labelling,PSMD7,-0.315
same,log2 ratio of Biotin-Ahx-Ub-VS probe labelling,UCHL1,-1.01 (active)
same,log2 ratio of Biotin-Ahx-Ub-VS probe labelling,UCHL3,-0.0765
same,log2 ratio of Biotin-Ahx-Ub-VS probe labelling,UCHL5,-0.293
same,log2 ratio of Biotin-Ahx-Ub-VS probe labelling,USP10,0.0972
same,log2 ratio of Biotin-Ahx-Ub-VS probe labelling,USP15,-0.249
same,log2 ratio of Biotin-Ahx-Ub-VS probe labelling,USP16,0.355
